Reference: PubChem BioAssay AID720519 (National Center for Advancing Translational Sciences (NCATS), 2013)
Records with an inconclusive call do not appear. A call without a number means that no potency is given here. Active and inactive are the calls of the source. Calls follow the shape of the dose curve; as a rule, active = well fitted activation curve with a large enough effect; inconclusive = small, poorly fitted or top-dose-only effect; inactive = flat fitted curve, though single readings scatter.

Test: qHTS for Inhibitors of Cell Surface uPA Generation: Confirmatory Assay for Cherry-picked Compounds
Conditions: cell surface uPA activity generation, qHTS confirmation; series mostly up to 115 µM
Procedure, shortened: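 RAW 264.7 cells at 4000/well, incubated overnight, then treated with compounds. After 24 h at 37 C, viability was read by ATPlite luminescence. An increase in signal indicates blocked uPA-dependent LF entry.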
Potency is read from the fitted curve at half-maximal effect.

| Structure (SMILES) | Potency |
| --- | --- |
| COC(=O)[C@]1(Cc2ccccc2)N[C@H](CN(C)C(=O)c2ccccc2)[C@@H]2C(=O)N(Cc3ccccc3)C(=O)[C@@H]21 | inactive |
| CC(OC(=O)c1cccc(-n2cnnn2)c1)C(=O)Nc1ccc(F)c(F)c1F (centres undefined) | inactive |
| O=C(CCCC(=O)N(c1cccc(F)c1)C(C(=O)NC1CCCC1)c1ccc(O)cc1)Nc1ccccn1 (centres undefined) | inactive |
| Cc1ccc(NC(=O)CCCn2c(=S)[nH]c3ccsc3c2=O)cc1C | inactive |
| O=C1OCC/C1=C\c1ccc(O)cc1 | inactive |
| CC1CCCN(C(=O)c2ccc(CNc3c(N4CCCCC4)c(=O)c3=O)cc2)C1 (centres undefined) | inactive |
| COCCn1c(SCC(=O)Nc2ccc(F)cc2)nc2ccccc2c1=O | inactive |
| COc1ccc(CN2CCNC(=O)C2CC(=O)NCC2CCOCC2)cc1C (centres undefined) | inactive |
| CC(=O)c1ccc2c(c1)c1ccccc1n2CC(C)C | inactive |
| Cc1ccc(C)c(NC(=O)CCN2CCN(c3ccccc3F)CC2)c1 | inactive |
| CCOc1ccc(C(=O)NCC(=O)N2CCN(C/C=C/c3ccccc3)CC2)cc1OCC | inactive |
| COc1cc2cc(CN(CCN3CCOCC3)C(=O)Nc3ccc(F)cc3)c(=O)[nH]c2cc1OC | inactive |
| CN(C)C(=O)NC(NC(=S)Nc1ccccc1)C(Cl)(Cl)Cl (centres undefined) | inactive |
| COc1ccc(CCN=c2c([N+](=O)[O-])nn(-c3cccc(C)c3)n2O)cc1OC | inactive |
| CCCCNC(=O)C1CCN(S(=O)(=O)c2c(C)noc2/C=C\c2ccc(OC)cc2)CC1 | inactive |
| COc1ccc(CCNC(=O)CSc2nc(N)c3c(C)c(C)oc3n2)cc1OC | inactive |
| O=C(O)c1ccc(-n2nnnc2SCc2cccc(Br)c2)cc1 | inactive |
| S=C(Nc1ccccc1Cl)N1CCCC(c2ccccc2)=N1 | 13.1 µM (active) |
| CCCNC(=O)COc1coc(CN2CCN(c3ccccc3OC)CC2)cc1=O | inactive |
| O=C(NNC(=O)c1cccnc1)c1ccncc1 | inactive |

| Structure (SMILES) | Potency |
| --- | --- |
| O=C(NNC(=O)C1CC(c2cccs2)=NO1)Nc1ccccc1 (centres undefined) | inactive |
| CCSC1=NCCN1S(=O)(=O)c1ccc(Cl)cc1 | inactive |
| COc1ccc2nc(C)cc(Nc3ccccc3O)c2c1 | inactive |
| Cn1c(SCC(=O)NCCc2ccccc2)ncc(C(=O)Nc2ccc(F)cc2)c1=O | inactive |
| CC1=CC(C)C(C[N+]2(C)CCCCC2)C(C)C1 (centres undefined) | inactive |
| O=C(COc1ccc(C(=S)N2CCOCC2)cc1)N1CCOCC1 | inactive |
| COc1ccc(NC(=O)CC(C)CC(=O)NCc2ccccc2)c(OC)c1 (centres undefined) | inactive |
| COc1ccc(C(=O)OCC(=O)N(C)C2CCS(=O)(=O)C2)cc1S(=O)(=O)N(C)Cc1ccccc1 (centres undefined) | inactive |
| O=C(c1cc(COc2c(F)cccc2F)on1)N1CCc2ccccc2C1 | inactive |
| CN(C)C(=S)Nc1ccc(S(=O)(=O)N2CCCCC2)cc1 | inactive |
| O=C(Nn1cnnc1)c1ccc(Cl)c(Cl)c1 | inactive |
| COC(=O)C(CCSC)NC(=O)Cn1ncc2c(=O)oc3ccccc3c21 (centres undefined) | inactive |
| Cc1nn2c(=O)cc(CSc3nc4ccccc4[nH]3)nc2s1 | inactive |
| COC(=O)c1cc(CNC(=O)c2ccc(N3CCCC3)c([N+](=O)[O-])c2)ccc1OC | inactive |
| CCC(C)Sc1nnc(NS(=O)(=O)Cc2ccccc2)s1 (centres undefined) | inactive |
| Cc1ccc(Cl)cc1NC(=O)c1ccccc1OCC(=O)N1CCOCC1 | inactive |
| COc1ccc(OC)c(S(=O)(=O)N2CCC(NC(=O)c3ccccc3)CC2)c1 | inactive |
| CCCCn1c(N)c(N(Cc2ccccc2OC)C(=O)COc2ccc(C)cc2)c(=O)[nH]c1=O | inactive |
| Cc1cc2c(cc1S(=O)(=O)Nc1ccc(F)cc1)n(C)c(=O)c(=O)n2C | inactive |
